Experimental data from PubChem BioAssay (NCATS).
Inconclusive results are not listed. Calls of active or inactive are those of the source. Unless noted, calls come from the whole dose curve; as a rule, active = well fitted curve in the direction sought with a large enough effect; inconclusive = small, poorly fitted or top-dose-only effect, or another doubt; inactive = no such curve, though single readings can be large; an effect the other way counts as inactive or inconclusive.

Tests used:
[1] = biological target: Cytochrome P450 3A4 (Homo sapiens) (UniProt P08684); assay: qHTS Assay for Inhibitors and Substrates of Cytochrome P450 3A4 (AID 884); note: % is set by controls: 0 for no effect and ±100 for the full control effect; nearly all actives have a fitted effect of over 50% in size
Procedure, shortened: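 20 nM human CYP3A4 with 25 uM Luciferin-PPXE (at KM) in 200 mM KPO4, preincubated 10 min with compound; NADPH regeneration started a 60 min RT reaction. Luciferin detected by luminescence, normalized to 57 uM ketoconazole as full inhibition.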

[2] = Confirmation and Secondary Assay for Modulators of Hemoglobin Beta Chain Splicing at IVS2 654 locus (AID 910);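 note: HeLa cells stably carrying EGFP split by mutant beta-globin IVS2-654 intron; % of control where 0% means no effect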
Procedure, shortened: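 Readout: per-well total peak green fluorescence (488 nm ex, 500–520 nm em) from objects 5–250 µm, reflecting correct splicing of an EGFP-654 reporter. Compounds were applied for 2 days at 37 °C to overnight-plated HeLa EGFP-654 cells; controls were DMSO and 500 nM IVS2-654 PNA.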

[3] = Confirmation and Secondary Assay for Modulators of Hemoglobin Beta Chain Splicing at IVS2 705 locus (AID 930);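 note: HeLa cells stably expressing the EGFP-705 splicing reporter; GFP fluorescence per well restored by corrected splicing of the IVS2-705 intron in EGFP; % of control where 0% means no effect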
Procedure, shortened: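 HeLa cells stably carrying EGFP interrupted by mutant beta-globin intron 2 (IVS2-705) treated 2 days at 37C with compound; 500 nM antisense PNA as control. Correct splicing read as total peak GFP intensity per well by laser-scanning cytometry.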

[4] = qHTS Assay for Lipid Storage Modulators (AID 1519; calls by dose curve; for activity change, negative = inhibition: % is set by controls: 0 for no effect and ±100 for the full control effect); conditions: Drosophila S3 cells, BODIPY lipid droplet/cell ratio, laser cytometry, cells loaded with oleic acid; for activity change, negative = inhibition: at 57.5 µM (top of the series)
Procedure, shortened: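 Cells seeded at 5,000 per well were treated with compounds over a concentration series and loaded with oleic acid (400 uM, as added). Lipid droplet fluorescence (488 nm excitation, 500-530 nm channel) was read by laser-scanning cytometry and normalized to 20 uM Triacsin C.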

[5] = qHTS profiling for inhibitors of Plasmodium falciparum proliferation (AID 504749);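 note: 0% = DMSO vehicle and full inhibition = artemisinin control; nearly all actives have a fitted effect of over 60% in size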; conditions: P. falciparum in erythrocytes, SYBR Green DNA, 72 h, at 28.7 µM (top of the series)
Procedure, shortened: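 Infected RBCs, 0.3% parasitemia/2.5% Hct final; cpd 72 h, 37 C, 5% CO2; lysis buffer with saponin/triton/SYBR Green I, o/n RT dark; FI 485/535; norm. to artemisinin (0.29 uM) and DMSO.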

[6] = biological target: Ubiquitin carboxyl-terminal hydrolase 1 (Homo sapiens) (UniProt O94782); assay: Inhibitors of USP1/UAF1: Pilot qHTS (AID 504865); note: nearly all actives have a fitted effect of over 35% in size; note: potency is the fitted concentration of half-maximal effect
Procedure, shortened: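 In 50mM HEPES pH 7.8 containing 0.5mM EDTA, 1mM TCEP, 0.1 mg/ml BSA and 0.01% Tween-20, 1nM USP1/UAF1 is exposed to compound for 15 min, then Ub-Rho (150nM final) is added and fluorescence is read over time.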

[7] = qHTS assay for small molecule antagonists of peroxisome proliferator-activated receptor delta signaling (AID 588535; active = well fitted inhibition curve with a large enough effect in the signal ratio, with a control signal flat, not every such curve was filed as active; the % refers to the signal ratio;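 for max response: cells co-treated with a PPAR-delta agonist as stimulator during compound exposure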); conditions: HEK293T PPARd-UAS-bla, beta-lactamase FRET ratio, 18 h; 460 nm channel
Procedure, shortened: (§1)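 HEK293T PPAR-delta-UAS-bla cells, 4000/well, 2% charcoal/dextran FBS; 5 h 37 C; cpd titration; 18 h 37 C; CCF4 2 h RT; FI 460/530 nm; Hill fit → IC50, efficacy.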

[8] = biological target: Peroxisome proliferator-activated receptor delta (Homo sapiens) (UniProt Q03181); assay: as above
Procedure, shortened: as §1

[9] = biological target: Vitamin D3 receptor (Homo sapiens) (UniProt P11473); assay: qHTS assay for small molecule antagonists of vitamin D receptor signaling (AID 588541; calls by dose curve;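 note: receptor activated by calcitriol during compound treatment; % is set by controls: 0 for no effect and ±100 for the full control effect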)
Procedure, shortened: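 Antagonist-mode beta-lactamase reporter assay: HEK293T VDR-UAS-bla cells were exposed to titrated compound alongside 1-alpha,25-dihydroxyvitamin D3 at 3 nM final for 16 h. Values were normalized to the 50 nM agonist control and DMSO basal, with IC50 and efficacy from Hill equation fits.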

[10] = biological target: Retinoic acid receptor RXR-alpha (Homo sapiens) (UniProt P19793); assay: qHTS assay for small molecule agonists of retinoid X receptor alpha signaling (AID 588544; calls by dose curve;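 note: 0% = DMSO basal wells and 100% = reference agonist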)
[11] = qHTS assay for small molecule antagonists of retinoid X receptor alpha signaling (AID 588546; active = well fitted inhibition curve with a large enough effect in the signal ratio, with a control signal flat, not every such curve was filed as active; the % refers to the signal ratio;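 note: cells stimulated with 9-cis-retinoic acid as agonist; % is set by controls: 0 for no effect and ±100 for the full control effect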); conditions: HEK293T RXRa-UAS-bla, beta-lactamase ratio, antagonist mode; measured here: W530 green channel, cytotoxicity proxy
Procedure, shortened: (§2)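 Beta-lactamase reporter inhibition, read as CCF4 fluorescence ratio (ex 405, em 460/530 nm) after 2 h at RT. HEK293T UAS-bla cells, 2500/well, were stimulated with 9-cis-RA at 500 or 100 nM final alongside test compound for 18 h at 37 C.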

[12] = biological target: Retinoic acid receptor RXR-alpha (Homo sapiens) (UniProt P19793); assay: as above; conditions: HEK293T RXRa-UAS-bla, beta-lactamase ratio, antagonist mode
Procedure, shortened: as §2

[13] = biological target: Peroxisome proliferator-activated receptor alpha (Homo sapiens) (UniProt Q07869); assay: qHTS assay for small molecule agonists of the peroxisome proliferator-activated receptor alpha (PPARalpha) signaling pathway (AID 651778); conditions: PathHunter PPARalpha complementation, chemiluminescence, 6 h; stronger effect = higher value; note: % of control where 0% means no effect
Procedure, shortened: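 Chemiluminescence from complemented enzyme reported PPARalpha activation in cells after 6 hr of compound treatment at 37 C. The detection reagent was incubated for 60 min at room temperature, and compounds were scored as agonists.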

[14] = qHTS assay for small molecule agonists of the antioxidant response element (ARE) signaling pathway measured by Nrf2-dependant transcriptional activity (AID 720636; active = well fitted curve in the direction sought with a large enough effect in the repeat runs; an effect the other way counts as inactive or inconclusive; note: % of control where 0% means no effect)
Procedure, shortened: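 ARE-luc HepG2 cells carrying an Nrf2-responsive luciferase reporter, in medium with 1% dialyzed FBS, exposed to compound for 16 hr at 37 C, 5% CO2. Luminescence read 30 min after ONE-Glo addition.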

[15] = qHTS assay for small molecule agonists of the antioxidant response element (ARE) signaling pathway measured by Nrf2-dependant transcriptional activity - cell viability counter screen (AID 720653; active = well fitted curve in the direction sought with a large enough effect in the repeat runs; an effect the other way counts as inactive or inconclusive; note: % is set by controls: 0 for no effect and ±100 for the full control effect); conditions: ARE-bla HepG2 viability, CellTiter-Glo ATP luminescence, 16 h; stronger effect = lower value
Procedure, shortened: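 Cytotoxicity counter screen: intracellular ATP quantified by CellTiter-Glo luminescence in the same ARE-bla HepG2 plates, after 16 h compound exposure and a 2 h beta-lactamase substrate step.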

[16] = qHTS assay for cell viability of HEK293 cells (AID 743288); conditions: ATP luminescence (CellTiter-Glo), 18 h; max response: stronger effect = lower value; note: % is set by controls: 0 for no effect and ±100 for the full control effect; nearly all actives have a fitted effect of over 50% in size
Procedure, shortened: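 HEK293 parental, 2,000 cells/well; ≥5 h pre-incubation 37 C; pintool compound addition; 18 h, 37 C; CellTiter-Glo 30 min RT; luminescence read.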

[17] = qHTS assay for cell viability of the p53RE-bla HCT-116 cell line (AID 743292); note: % is set by controls: 0 for no effect and ±100 for the full control effect; nearly all actives have a fitted effect of over 55% in size
Procedure, shortened: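 CellSensor p53RE-bla HCT-116 cells (4,000/well) pre-incubated 5 h at 37 C, then exposed to compounds in DMSO for 16 h at 37 C. Viability read as ATP content by CellTiter-Glo luminescence after 30 min at room temperature.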

[18] = biological target: Nuclear receptor subfamily 1 group I member 2 (Rattus norvegicus) (UniProt Q9R1A7); assay: qHTS assay for small molecule activators of the rat pregnane X receptor (rPXR) signaling pathway (AID 651751; call rule not given here; note: 0% is about no effect); conditions: rPXR reporter cells, luciferase (One-Glo), 24 h
[19] = biological target: Peroxisome proliferator-activated receptor gamma (Homo sapiens) (UniProt P37231); assay: qHTS assay for small molecule agonists of peroxisome proliferator-activated receptor gamma signaling (AID 588536; active = well fitted curve in the direction sought with a large enough effect in the signal ratio, with a control signal flat, not every such curve was filed as active; the % refers to the signal ratio;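 note: 0% = DMSO basal wells and 100% = rosiglitazone at 2 µM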)
Procedure, shortened: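 HEK293 UAS-bla reporter line, 1% charcoal/dextran FBS; titration, 16 h, 37 C; CCF4 loading 2 h RT; fluorescence 460/530 nm. Normalized to rosiglitazone 2 uM = 100%, DMSO = 0%.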

[20] = measured here: cell count channel max response
[21] = measured here: lipid channel max response

Chain of Ubiquitin carboxyl-terminal hydrolase 1 (Homo sapiens) (O94782 whole entry, looked up): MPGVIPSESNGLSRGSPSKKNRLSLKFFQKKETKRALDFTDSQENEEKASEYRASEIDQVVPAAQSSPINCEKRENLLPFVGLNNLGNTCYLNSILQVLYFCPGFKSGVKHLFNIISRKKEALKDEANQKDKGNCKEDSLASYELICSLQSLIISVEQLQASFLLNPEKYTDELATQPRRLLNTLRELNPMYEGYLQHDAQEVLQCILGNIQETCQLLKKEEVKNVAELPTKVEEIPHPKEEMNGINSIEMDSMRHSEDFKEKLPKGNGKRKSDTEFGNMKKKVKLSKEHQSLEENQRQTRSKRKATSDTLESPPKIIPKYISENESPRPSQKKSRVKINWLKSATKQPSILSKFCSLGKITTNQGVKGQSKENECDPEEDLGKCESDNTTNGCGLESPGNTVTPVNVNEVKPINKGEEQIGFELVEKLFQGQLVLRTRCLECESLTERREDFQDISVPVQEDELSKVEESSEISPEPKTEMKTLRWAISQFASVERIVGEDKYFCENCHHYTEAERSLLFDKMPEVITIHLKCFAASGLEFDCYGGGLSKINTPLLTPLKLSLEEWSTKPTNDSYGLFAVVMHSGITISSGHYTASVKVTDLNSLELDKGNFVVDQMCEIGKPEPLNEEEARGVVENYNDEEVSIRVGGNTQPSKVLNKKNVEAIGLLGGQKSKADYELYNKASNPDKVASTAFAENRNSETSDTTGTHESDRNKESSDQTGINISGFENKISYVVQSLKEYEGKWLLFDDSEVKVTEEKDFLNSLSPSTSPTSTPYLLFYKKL
Chain of Nuclear receptor subfamily 1 group I member 2 (Rattus norvegicus) (Q9R1A7 whole entry, looked up): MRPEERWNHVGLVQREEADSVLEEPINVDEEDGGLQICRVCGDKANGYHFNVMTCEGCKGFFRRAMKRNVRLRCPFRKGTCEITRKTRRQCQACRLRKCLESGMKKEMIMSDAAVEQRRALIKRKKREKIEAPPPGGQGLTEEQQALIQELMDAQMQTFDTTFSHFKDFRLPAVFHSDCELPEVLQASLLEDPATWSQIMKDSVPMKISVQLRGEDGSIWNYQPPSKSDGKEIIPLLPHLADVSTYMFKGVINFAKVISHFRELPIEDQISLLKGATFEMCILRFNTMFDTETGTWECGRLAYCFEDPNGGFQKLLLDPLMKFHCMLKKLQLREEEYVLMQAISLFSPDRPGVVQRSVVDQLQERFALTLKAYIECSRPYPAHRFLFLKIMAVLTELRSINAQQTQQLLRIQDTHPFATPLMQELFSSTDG
Chain of Cytochrome P450 3A4 (Homo sapiens) (P08684 whole entry, looked up): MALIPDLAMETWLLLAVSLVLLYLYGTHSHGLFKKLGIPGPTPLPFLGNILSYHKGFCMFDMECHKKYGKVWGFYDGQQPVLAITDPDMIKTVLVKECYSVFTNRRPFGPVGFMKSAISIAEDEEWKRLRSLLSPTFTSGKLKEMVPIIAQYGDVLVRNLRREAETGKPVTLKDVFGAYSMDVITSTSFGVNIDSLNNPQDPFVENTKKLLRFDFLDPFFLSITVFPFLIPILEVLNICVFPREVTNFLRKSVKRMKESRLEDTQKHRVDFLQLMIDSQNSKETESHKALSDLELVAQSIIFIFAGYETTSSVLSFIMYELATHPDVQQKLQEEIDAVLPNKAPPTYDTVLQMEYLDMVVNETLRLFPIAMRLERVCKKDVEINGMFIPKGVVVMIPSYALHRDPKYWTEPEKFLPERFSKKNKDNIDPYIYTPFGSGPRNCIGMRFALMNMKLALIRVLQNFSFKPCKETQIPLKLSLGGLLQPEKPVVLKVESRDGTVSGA
Chain of Vitamin D3 receptor (Homo sapiens) (P11473 whole entry, looked up): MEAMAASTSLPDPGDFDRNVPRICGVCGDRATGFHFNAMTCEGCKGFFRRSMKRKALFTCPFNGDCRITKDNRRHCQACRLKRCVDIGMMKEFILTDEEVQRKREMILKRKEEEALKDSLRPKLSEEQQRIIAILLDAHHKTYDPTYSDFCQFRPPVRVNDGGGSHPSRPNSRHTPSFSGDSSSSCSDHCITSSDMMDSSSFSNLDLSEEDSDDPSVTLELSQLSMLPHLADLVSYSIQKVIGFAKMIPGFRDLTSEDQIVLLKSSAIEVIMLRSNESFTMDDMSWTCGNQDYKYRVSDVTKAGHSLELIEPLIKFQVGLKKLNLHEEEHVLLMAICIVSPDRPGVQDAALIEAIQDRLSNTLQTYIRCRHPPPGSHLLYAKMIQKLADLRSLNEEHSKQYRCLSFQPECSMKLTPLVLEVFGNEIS
Chain of Peroxisome proliferator-activated receptor alpha (Homo sapiens) (Q07869 whole entry, looked up): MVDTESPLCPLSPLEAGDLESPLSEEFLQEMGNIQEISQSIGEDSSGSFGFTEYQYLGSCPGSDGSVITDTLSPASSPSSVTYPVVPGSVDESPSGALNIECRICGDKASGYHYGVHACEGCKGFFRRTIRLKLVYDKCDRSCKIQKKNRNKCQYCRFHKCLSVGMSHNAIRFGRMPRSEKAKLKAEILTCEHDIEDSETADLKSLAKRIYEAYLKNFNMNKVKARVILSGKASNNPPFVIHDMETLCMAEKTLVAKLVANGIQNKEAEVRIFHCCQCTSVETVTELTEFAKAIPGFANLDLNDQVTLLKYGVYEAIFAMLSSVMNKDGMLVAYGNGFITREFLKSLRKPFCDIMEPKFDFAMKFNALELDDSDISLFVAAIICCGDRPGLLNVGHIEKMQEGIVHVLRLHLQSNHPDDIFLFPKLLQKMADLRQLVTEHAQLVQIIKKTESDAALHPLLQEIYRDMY
Chain of Retinoic acid receptor RXR-alpha (Homo sapiens) (P19793 whole entry, looked up): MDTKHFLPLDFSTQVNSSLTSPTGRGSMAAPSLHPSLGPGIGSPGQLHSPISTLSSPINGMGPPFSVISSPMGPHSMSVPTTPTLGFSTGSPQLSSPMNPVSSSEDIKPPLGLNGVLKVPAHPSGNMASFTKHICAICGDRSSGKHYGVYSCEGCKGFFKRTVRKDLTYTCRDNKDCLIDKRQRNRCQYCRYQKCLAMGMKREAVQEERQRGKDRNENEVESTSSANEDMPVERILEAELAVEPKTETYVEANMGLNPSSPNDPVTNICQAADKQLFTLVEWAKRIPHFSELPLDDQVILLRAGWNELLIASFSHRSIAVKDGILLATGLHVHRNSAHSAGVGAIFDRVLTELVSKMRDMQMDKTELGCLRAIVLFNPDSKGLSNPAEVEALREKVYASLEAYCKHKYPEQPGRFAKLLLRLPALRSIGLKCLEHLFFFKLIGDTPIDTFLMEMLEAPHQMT
Chain of Peroxisome proliferator-activated receptor delta (Homo sapiens) (Q03181 whole entry, looked up): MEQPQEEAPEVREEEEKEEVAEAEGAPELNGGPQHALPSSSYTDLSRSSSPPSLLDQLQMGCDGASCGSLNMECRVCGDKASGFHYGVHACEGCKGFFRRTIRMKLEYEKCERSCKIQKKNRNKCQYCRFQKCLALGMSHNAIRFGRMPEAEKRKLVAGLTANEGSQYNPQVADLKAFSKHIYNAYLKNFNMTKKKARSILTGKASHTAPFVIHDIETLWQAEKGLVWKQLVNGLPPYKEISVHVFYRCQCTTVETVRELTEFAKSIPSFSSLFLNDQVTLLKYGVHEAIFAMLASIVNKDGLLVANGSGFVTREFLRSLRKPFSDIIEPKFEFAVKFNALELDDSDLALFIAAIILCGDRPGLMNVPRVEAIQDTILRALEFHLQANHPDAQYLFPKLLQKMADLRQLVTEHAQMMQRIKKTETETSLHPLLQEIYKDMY
Chain of Peroxisome proliferator-activated receptor gamma (Homo sapiens) (P37231 whole entry, looked up): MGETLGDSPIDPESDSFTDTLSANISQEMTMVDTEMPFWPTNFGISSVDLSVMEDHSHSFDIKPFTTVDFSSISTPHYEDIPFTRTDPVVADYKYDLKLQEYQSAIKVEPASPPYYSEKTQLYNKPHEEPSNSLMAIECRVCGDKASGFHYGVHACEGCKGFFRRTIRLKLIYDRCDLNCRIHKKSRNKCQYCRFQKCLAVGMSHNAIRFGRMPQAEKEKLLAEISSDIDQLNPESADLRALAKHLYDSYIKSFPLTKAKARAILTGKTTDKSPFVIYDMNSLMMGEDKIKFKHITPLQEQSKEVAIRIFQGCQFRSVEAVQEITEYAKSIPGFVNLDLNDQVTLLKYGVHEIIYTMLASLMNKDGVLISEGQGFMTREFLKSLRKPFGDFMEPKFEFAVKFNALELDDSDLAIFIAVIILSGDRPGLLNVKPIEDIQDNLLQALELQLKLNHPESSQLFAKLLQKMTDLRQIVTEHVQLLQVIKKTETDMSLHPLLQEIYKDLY

In the case of `CNc1ccc(C(=O)CC(O)CCC(C)C2OC(=O)CC(O)CC(=O)CC(O)CC(O)CC(O)CC(O)CC3(O)CC(O)C(C(=O)OC)C(CC(O[C@@H]4OC(C)C(O)C(N)C4O)/C=C/C=C/C=C/C=C/C=C/C=C/C=C/C2C)O3)cc1` (stereo not given in full), the Potency [1] is reported as “inactive”, the Potency [2] is reported as “inactive” and the Potency [3] is reported as “inactive”. For the same compound, the activity change, negative = inhibition [4] was 9.29% (inactive), the max response [4, 20] was 14.1% and the max response [4, 21] was 27.6%. The activity, negative = inhibition ([5]; parasite line A) was 6.26% (inactive) and the activity, negative = inhibition ([5]; parasite line B) was 3.77% (inactive).
With `CC1CC[C@@]2(NC1)O[C@@H]1C[C@H]3C4CC=C5C[C@@H](O)CC[C@]5(C)C4CC[C@]3(C)[C@H]1[C@@H]2C` (stereo not given in full) the Potency [1] was “inactive”, the activity change, negative = inhibition [4] was 7.46% (inactive) and the max response [4, 20] was -0.557%. The max response [4, 21] was 6.71% and the Potency [6] was “inactive”.
In the case of `O=C(O)COc1cc(Cl)c(Cl)cc1Cl`, the Potency [1] is reported as “inactive”, the Potency [2] is reported as “inactive” and the Potency [3] is reported as “inactive”. The activity change, negative = inhibition [4] was 1.28% (inactive), the max response [4, 20] was 13.2% and the max response [4, 21] was 18.6%. The Potency [6] was “inactive”, the max response [7] was 15.2% and the Potency [8] was “inactive”. The outcome [9] was “inactive”, the Potency [10] was “inactive” and the max response [11] was 20.3%. The max response [12] was -33.7% (inactive), the max response [13] was -1.8% (inactive) and the outcome [14] was “inactive”. For the same compound, the max response [15] was -9.62% (inactive), the max response [16] was -0.339% (inactive) and the Potency [17] was “inactive”. The max response [18] was -2.98% (inactive).
In the case of `CCc1cccc(C)c1N(C(=O)CCl)C(C)COC` (stereo not given), the Potency [1] is reported as “inactive”, the Potency [2] is reported as “inactive” and the Potency [3] is reported as “inactive”. For the same compound, the activity change, negative = inhibition [4] was 1.46% (inactive), the max response [4, 20] was 1.84% and the max response [4, 21] was 4.99%. The Potency [6] was “inactive”, the outcome [9] was “inactive” and the max response [11] was 0.387%. The max response [12] was -18.8% (inactive), the max response [13] was -0.424% (inactive) and the max response [15] was -0.37% (inactive). For the same compound, the max response [16] was -14.8% (inactive), the Potency [17] was “inactive” and the max response [18] was 14% (inactive).
In the case of `CN1C2CC(OC(=O)C(CO)c3ccccc3)C[C@@H]1[C@H]1OC21` (stereo not given in full), the activity change, negative = inhibition [4] is reported as 7.13% (inactive), the max response [4, 20] is reported as 12.9% and the max response [4, 21] is reported as 25.6%. For the same compound, the Potency [6] was “inactive”.
In the case of `CNC(=O)Oc1cccc2c1OC(C)(C)O2`, the Potency [1] is reported as “inactive”, the Potency [2] is reported as “inactive” and the Potency [3] is reported as “inactive”. The activity change, negative = inhibition [4] was 5.39% (inactive), the max response [4, 20] was 18% and the max response [4, 21] was 22.8%. For the same compound, the Potency [6] was “inactive”, the max response [7] was 28.5% and the Potency [8] was “inactive”. For the same compound, the outcome [19] was “inactive”, the outcome [9] was “inactive” and the Potency [10] was “inactive”. The max response [11] was -10.6%, the max response [12] was -16.4% (inactive) and the max response [13] was -1.3% (inactive). The outcome [14] was “inactive”, the max response [15] was -5.36% (inactive) and the max response [16] was -19.8% (inactive). The Potency [17] was “inactive” and the max response [18] was 2.1% (inactive).
For `CC(CCC(=O)O)C1CCC2C3CC[C@H]4CC(O)CC[C@@]4(C)C3CC[C@@]12C` (stereo not given in full), the activity change, negative = inhibition [4] was -0.0455% (inactive), the max response [4, 20] was 5.89% and the max response [4, 21] was 10.6%. For the same compound, the Potency [6] was 79.4 µM (active).
